# The source made the active and inactive calls.
# How the values were obtained:
# [1] = system: Plasmodium falciparum Sir2 (PF13_0152, Sir2A); experiment: Plasmodium falciparum Sir2A binding compounds – biochemical, small-molecule microarray, 635 nm fluorescence, primary screen (AID 1098); conditions: fluorescence 635 nm, higher = more signal;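 note: score merges spot fluorescence intensity with its signal-to-noise ratio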
# [2] = probe aDKK1 binding to arrayed compounds – biochemical, biotinylated probe, 635/667 nm fluorescence, primary screen (AID 1099); conditions: small-molecule microarray, higher = more signal;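 note: score merges 667nm spot fluorescence with signal to noise across triplicate slides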
# [3] = probe aCHRDL2 binding to arrayed compounds – biochemical, biotinylated probe, 635/667 nm fluorescence, primary screen (AID 1100); conditions: small-molecule microarray, higher = more signal
# [4] = change in splice reporter luminescence, either direction, cell-based, HEK293, spliceosome inhibition project, primary screen (AID 1101); conditions: HEK293 splicing luciferase reporter, 24 h, higher = more signal, called active from +8 up or from −8 down;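 note: HEK293 cells carrying a splicing-competent luciferase reporter gene; test concentration not given here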
# [5] = target: Fibroblast growth factor 10 (Homo sapiens) (UniProt O15520); experiment: compounds binding fibroblast growth factor 10 – biochemical, small-molecule microarray, 635 nm fluorescence, primary screen (AID 1102); conditions: FGF10 binding, fluorescence 635 nm, higher = more signal
# [6] = system: glycogen synthase kinase-3 (GSK3A per assay name; protocol says GSK3B); experiment: compounds binding glycogen synthase kinase-3 – biochemical, small-molecule microarray, 635 nm fluorescence, GSK3A, primary screen (AID 1103); conditions: fluorescence 635 nm, higher = more signal; note: the record names both GSK3A and GSK3B
# [7] = target: Epidermal growth factor receptor (Homo sapiens) (UniProt P00533); experiment: compounds binding epidermal growth factor receptor – biochemical, small-molecule microarray, 635 nm fluorescence, primary screen (AID 1104); conditions: EGFR binding, higher = more signal;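 note: score merges 667 nm emission intensity with spot signal to noise over triplicate slides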
# [8] = target: Follistatin-related protein 3 (Homo sapiens) (UniProt O95633); experiment: compounds binding follistatin-related protein 3 – biochemical, small-molecule microarray, 635 nm fluorescence, primary screen (AID 1105); conditions: FSTL3 binding, higher = more signal;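 note: score merges emission near 667 nm and signal to noise per printed spot across three slides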
# [9] = target: Dickkopf-related protein 1 (Homo sapiens) (UniProt O94907); experiment: small molecules binding DKK1 protein – biochemical, small-molecule microarray, 635 nm fluorescence scan, primary screen (AID 1106); conditions: higher = more signal;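 note: score merges emission near 667 nm with signal to noise over three replicate slides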
# [10] = system: Inhibin beta A chain (activin A); experiment: small molecules binding activin A – biochemical, small-molecule microarray, 635 nm fluorescence scan, primary screen (AID 1107); conditions: INHBA, higher = more signal;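 note: mouse activin A protein probed at 4.33 µg/mL on printed slides; score merges bound-protein fluorescence near 667 nm with spot signal-to-noise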
# [11] = system: Human papillomavirus type 1a protein E7 (residues 44-93); experiment: small molecules binding HPV E7 44-93 – biochemical, small-molecule microarray, residues 44-93, 635 nm fluorescence, primary screen (AID 1108); conditions: fluorescence 635 nm, higher = more signal;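 note: E7 fragment applied at 1 µg/mL in TBST for 1 h at 4 C; score combines spot fluorescence with its signal to noise ratio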
# [12] = hepatitis C replication reporter changes, two-sided – Huh7 cells, luciferase reporter, HCV replication inhibitor project, primary screen (AID 1109); conditions: Huh7 HCV replicon luciferase reporter, 48 h; higher = more signal;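 note: huh7 hepatoma cells harbouring a luciferase neomycin HCV replicon reporter; luciferase luminescence as measure of HCV replicon replication; test concentration not given here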
# [13] = target: Left-right determination factor 2 (Homo sapiens) (UniProt O00292); experiment: small molecules binding LEFTY2 protein – biochemical, small-molecule microarray, 635 nm fluorescence scan, primary screen (AID 1110); conditions: higher = more signal
# [14] = target: Calmodulin-1 (Homo sapiens) (UniProt P0DP23); experiment: small molecules binding calmodulin-1 with EGTA – biochemical, small-molecule microarray, Cy5-labelled CALM1, profiling panel (AID 1111); conditions: Cy5-CALM1 binding fluorescence, higher = more signal;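 note: labelled calmodulin applied in Tris saline Tween buffer holding calcium plus EGTA and DTT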
# [15] = target: Calmodulin-1 (Homo sapiens) (UniProt P0DP23); experiment: small molecules binding Ca-loaded calmodulin-1 – biochemical, small-molecule microarray, Cy5-labelled CALM1, plus calcium, artefact control for SMM control-protein annotation, profiling panel (AID 1112); conditions: Cy5-CALM1 binding fluorescence, higher = more signal;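 note: score merges spot fluorescence with signal to noise from triplicate slides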
# [16] = probe aWnt5a binding to arrayed compounds – biochemical, biotinylated probe, 635/667 nm fluorescence, primary screen (AID 1113); conditions: small-molecule microarray, higher = more signal;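 note: score merges 667 nm fluorescence intensity with signal-to-noise per printed feature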
# [17] = probe aShh binding to arrayed compounds – biochemical, biotinylated probe, 635/667 nm fluorescence, primary screen (AID 1114); conditions: small-molecule microarray, higher = more signal;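 note: probe is biotin-labelled aShh protein from a stem cell growth factor screen; measures binding of labelled protein to compounds printed on the slide; score merges feature fluorescence at 667 nm with signal-to-noise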
# [18] = probe aNog binding to arrayed compounds – biochemical, biotinylated probe, 635/667 nm fluorescence, primary screen (AID 1115); conditions: small-molecule microarray, higher = more signal;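 note: probe is biotinylated aNog protein used at 0.15 µg/mL for 1 h at 4 C; z-score combines 667 nm fluorescence of each spot with its signal to noise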
# [19] = target: Torsin-1A-interacting protein 1 (Homo sapiens) (UniProt Q5JTV8); experiment: compound microarray binding of lysate hLAP1 – cell lysate, small-molecule microarray, COS7 lysate, 635/667 nm fluorescence, primary screen (AID 1116); conditions: 635 nm fluorescence, higher = more signal
# [20] = target: Alpha-bungarotoxin (Bungarus multicinctus) (UniProt P60615); experiment: compounds binding labelled alpha-BTX control protein – biochemical, small-molecule microarray, Alexa647 label, 635/667 nm fluorescence, artefact control for SMM control protein annotation, profiling panel (AID 1117); conditions: alpha-BTX-A647 binding fluorescence, higher = more signal
# Alpha-bungarotoxin (Bungarus multicinctus), sequence (P60615 whole entry, looked up): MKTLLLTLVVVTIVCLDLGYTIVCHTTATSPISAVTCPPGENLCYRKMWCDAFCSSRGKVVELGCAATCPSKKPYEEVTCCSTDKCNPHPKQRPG
# Torsin-1A-interacting protein 1 (Homo sapiens), sequence (Q5JTV8 whole entry, looked up): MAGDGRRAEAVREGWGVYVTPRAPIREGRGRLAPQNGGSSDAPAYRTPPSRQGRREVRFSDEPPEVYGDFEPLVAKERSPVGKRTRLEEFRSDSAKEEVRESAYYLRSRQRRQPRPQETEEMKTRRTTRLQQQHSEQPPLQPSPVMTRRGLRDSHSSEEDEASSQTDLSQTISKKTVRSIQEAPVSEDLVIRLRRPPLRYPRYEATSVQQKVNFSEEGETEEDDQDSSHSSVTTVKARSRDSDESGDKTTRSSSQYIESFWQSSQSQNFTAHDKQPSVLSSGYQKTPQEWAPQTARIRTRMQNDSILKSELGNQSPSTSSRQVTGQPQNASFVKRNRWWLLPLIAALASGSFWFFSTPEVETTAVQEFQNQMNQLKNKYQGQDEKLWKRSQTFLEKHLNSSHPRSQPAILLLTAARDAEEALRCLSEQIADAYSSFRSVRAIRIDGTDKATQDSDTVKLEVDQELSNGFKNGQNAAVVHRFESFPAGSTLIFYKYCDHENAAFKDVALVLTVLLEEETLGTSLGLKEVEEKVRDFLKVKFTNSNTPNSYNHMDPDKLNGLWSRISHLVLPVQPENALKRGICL
# Fibroblast growth factor 10 (Homo sapiens), sequence (O15520 whole entry, looked up): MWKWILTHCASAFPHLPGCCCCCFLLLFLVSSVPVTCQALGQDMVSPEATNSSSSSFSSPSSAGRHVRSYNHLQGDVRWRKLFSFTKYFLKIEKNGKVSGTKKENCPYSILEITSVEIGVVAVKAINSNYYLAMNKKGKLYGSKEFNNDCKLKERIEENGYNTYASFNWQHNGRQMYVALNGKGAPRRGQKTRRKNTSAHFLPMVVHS
# Follistatin-related protein 3 (Homo sapiens), sequence (O95633 whole entry, looked up): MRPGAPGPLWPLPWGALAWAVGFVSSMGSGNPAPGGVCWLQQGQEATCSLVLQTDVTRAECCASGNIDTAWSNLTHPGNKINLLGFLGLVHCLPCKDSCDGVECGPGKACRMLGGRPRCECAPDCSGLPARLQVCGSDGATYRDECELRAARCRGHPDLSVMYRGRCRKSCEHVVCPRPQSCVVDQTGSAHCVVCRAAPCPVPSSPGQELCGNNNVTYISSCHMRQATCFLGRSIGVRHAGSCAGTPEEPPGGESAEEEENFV
# Epidermal growth factor receptor (Homo sapiens), sequence (P00533 whole entry, looked up): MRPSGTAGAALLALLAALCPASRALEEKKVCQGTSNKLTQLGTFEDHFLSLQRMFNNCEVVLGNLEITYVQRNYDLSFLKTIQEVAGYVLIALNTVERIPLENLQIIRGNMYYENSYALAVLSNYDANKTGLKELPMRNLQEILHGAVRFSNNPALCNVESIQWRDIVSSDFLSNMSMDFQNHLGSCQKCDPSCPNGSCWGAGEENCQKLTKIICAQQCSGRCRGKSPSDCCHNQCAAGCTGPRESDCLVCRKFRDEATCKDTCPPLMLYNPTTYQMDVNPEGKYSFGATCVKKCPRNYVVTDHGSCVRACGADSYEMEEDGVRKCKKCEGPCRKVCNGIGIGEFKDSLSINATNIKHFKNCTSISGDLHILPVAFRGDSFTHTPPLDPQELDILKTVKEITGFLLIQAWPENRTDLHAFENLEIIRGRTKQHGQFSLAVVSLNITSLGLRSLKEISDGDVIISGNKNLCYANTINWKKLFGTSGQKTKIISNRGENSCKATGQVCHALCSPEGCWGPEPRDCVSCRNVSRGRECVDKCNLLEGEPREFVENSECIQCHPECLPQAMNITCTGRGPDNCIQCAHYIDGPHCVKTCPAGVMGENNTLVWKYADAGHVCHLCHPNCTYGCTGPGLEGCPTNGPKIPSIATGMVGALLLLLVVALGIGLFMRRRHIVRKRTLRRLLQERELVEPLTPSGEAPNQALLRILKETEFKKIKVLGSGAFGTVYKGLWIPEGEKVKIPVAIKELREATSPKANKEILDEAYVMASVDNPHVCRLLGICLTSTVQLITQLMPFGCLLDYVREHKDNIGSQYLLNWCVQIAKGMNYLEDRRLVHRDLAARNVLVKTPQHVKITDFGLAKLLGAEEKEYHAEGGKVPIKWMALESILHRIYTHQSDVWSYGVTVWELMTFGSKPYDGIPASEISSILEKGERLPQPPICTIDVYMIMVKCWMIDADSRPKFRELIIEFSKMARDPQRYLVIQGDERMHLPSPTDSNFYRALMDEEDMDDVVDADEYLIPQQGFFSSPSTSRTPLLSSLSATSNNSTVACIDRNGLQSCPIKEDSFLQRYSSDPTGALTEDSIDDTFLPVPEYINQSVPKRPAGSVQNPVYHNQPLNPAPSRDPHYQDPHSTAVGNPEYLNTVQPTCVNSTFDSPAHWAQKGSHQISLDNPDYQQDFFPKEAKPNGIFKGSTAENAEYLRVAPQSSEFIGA
# Dickkopf-related protein 1 (Homo sapiens), sequence (O94907 whole entry, looked up): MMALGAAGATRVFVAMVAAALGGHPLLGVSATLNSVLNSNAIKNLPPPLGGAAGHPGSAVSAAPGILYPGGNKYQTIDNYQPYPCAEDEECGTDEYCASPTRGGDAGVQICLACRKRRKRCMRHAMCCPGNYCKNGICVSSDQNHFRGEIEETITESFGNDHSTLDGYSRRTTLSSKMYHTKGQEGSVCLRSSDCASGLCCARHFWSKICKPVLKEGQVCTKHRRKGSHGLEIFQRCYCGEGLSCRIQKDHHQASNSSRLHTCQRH
# Left-right determination factor 2 (Homo sapiens), sequence (O00292 whole entry, looked up): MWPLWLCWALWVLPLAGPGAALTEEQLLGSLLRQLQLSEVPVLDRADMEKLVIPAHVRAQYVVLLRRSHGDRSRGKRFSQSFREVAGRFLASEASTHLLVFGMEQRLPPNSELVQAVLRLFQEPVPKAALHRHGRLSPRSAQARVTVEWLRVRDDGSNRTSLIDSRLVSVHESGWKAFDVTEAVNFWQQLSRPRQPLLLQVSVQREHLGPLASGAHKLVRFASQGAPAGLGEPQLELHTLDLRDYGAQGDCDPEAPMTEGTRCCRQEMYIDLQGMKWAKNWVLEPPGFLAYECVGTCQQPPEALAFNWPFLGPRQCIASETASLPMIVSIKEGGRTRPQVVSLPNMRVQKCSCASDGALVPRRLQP
Structure (SMILES),composite z-score [1],composite z-score [2],composite z-score [3],z-score [4],composite z-score [5],composite z-score [6],composite z-score [7],composite z-score [8],composite z-score [9],composite z-score [10],composite z-score [11],z-score [12],composite z-score [13],composite z-score [14],composite z-score [15],composite z-score [16],composite z-score [17],composite z-score [18],composite z-score [19],composite z-score [20]
CC(CCN1CCc2nc(-c3ccccc3)c(-c3ccccc3)cc2C1)=NOC[C@@H](C)[C@H](OCc1ccccc1)C(C)C,1.42,-0.215,0.213,-0.0457 (inactive),-1.3,-1.52,-1.15,-1.76,-1.21,0.166,-1.08,-1.77,-0.323,-0.607,0.343,-0.134,-0.304,-0.278,-0.424,1.14
COc1ccccc1CN1C(=O)c2ccccc2[C@@H](C(=O)NCC(F)(F)F)[C@@H]1c1ccc(CO)cc1,1.68,-0.139,0.245,-0.14 (inactive),0.956,0.715,0.0304,0.941,0.0666,0.218,1.44,-1.26,-0.155,0.313,0.229,-0.107,0.0446,-0.425,0.488,0.472
CC(C)C[C@@H]1NC(=O)[C@H]2C[C@@H](C(=O)O)[C@@H](c3ccc(O)cc3)N2C1=O,1.08,0.717,0.171,-0.0559 (inactive),0.0112,0.141,-0.284,0.0204,0.63,1.05,0.635,3.51,0.0945,-0.187,0.131,-0.0704,0.0611,-0.144,0.588,2.19
C[C@H]1CC[C@@H](C(=O)O)N[C@@H]1c1ccc(C#CCN(C)C)cc1,0.785,-0.275,-0.337,-0.248 (inactive),0.425,0.429,0.44,0.481,0.33,0.222,-1.64,0.848,0.793,-0.263,-0.51,-0.152,0.148,-0.126,0.109,0.783
COc1ccc(O[C@@H]2[C@H](O)CO[C@H]2C=CC#Cc2ccccc2)cc1,1.32,-0.477,-0.716,0.167 (inactive),0.199,-0.207,-0.352,0.103,0.438,0.539,-0.289,-0.0351,0.347,-0.414,-0.789,-0.1,-0.138,-0.234,0.17,-0.891
CC(=O)OC[C@H]1O[C@H](CC=NOC[C@@H](C)[C@H](OCc2ccccc2)C(C)C)C=C[C@@H]1OC(C)=O,-0.15,-0.262,-0.478,0.955 (inactive),-0.17,0.1,0.0284,0.523,0.169,-0.0543,0.16,-0.854,0.455,-0.47,-0.499,0.0437,-0.186,-0.526,-0.698,-0.164
C#CCCCON=C1C[C@@H](O)[C@@H](O)[C@@H]2[C@@H]3C(=O)N([C@@H](C)c4ccccc4)C(=O)[C@@H]3CC[C@H]12,0.933,-0.253,-0.483,-1.28 (inactive),0.478,0.283,0.474,0.921,0.618,0.551,0.207,-0.638,0.45,0.0505,-0.602,0.0354,0.0796,-0.285,0.418,0.375
C=CCN1C(=O)[C@]2(O[C@H](CCn3cc(CCO)nn3)[C@@H]([Si](C)(C)c3ccc(OC)cc3)[C@@H]2C)c2cc(N3CCOC3=O)ccc21,1.62,-0.286,0.223,2.29 (inactive),0.301,0.341,-0.82,-0.609,-0.555,0.175,1.07,-3.46,-0.264,0.504,-0.463,-0.0403,-0.0356,-0.0841,1.52,0.465
CC=CC1=C(CO)[C@H](O)[C@H]2O[C@H]2[C@H]1O,0.412,-0.346,-0.786,-0.383 (inactive),0.805,1.23,0.393,0.578,1.07,-0.047,0.598,-0.956,0.827,-0.381,-1.02,-0.0758,-0.304,-0.309,-0.134,-0.0092
C=C(/C(=C/C[C@@H](OC(=O)c1ccncc1)c1ccc(OCCO)cc1)c1cnc2ccccc2c1)C(C)C,1.2,-0.144,-0.216,-2.87 (inactive),1.54,1.28,0.419,1.24,0.824,1.56,0.901,-3.18,0.466,0.193,-0.583,-0.272,-0.0234,-0.302,2.75,1.26
CCOC(=O)CCN1C(=O)[C@H]2[C@H]3[C@H](O)[C@H](O)CC(=O)[C@H]3CC[C@H]2C1=O,-0.0527,-0.202,-0.723,-1.11 (inactive),0.685,0.765,0.4,0.565,0.745,-0.0903,0.182,-1.07,0.412,0.0492,-0.375,-0.201,-0.229,-0.201,0.619,0.0323
O=C1[C@H]2[C@H]3[C@H](O)[C@H](O)CC(=NOCc4ccccc4)[C@@H]3CC[C@H]2C(=O)N1C1CCCCC1,0.991,-0.28,0.218,0.568 (inactive),-0.069,-0.0273,0.0374,-0.0832,-0.484,-0.28,0.422,-1.11,-0.102,-0.161,-0.408,-0.206,-0.265,-0.169,0.467,-0.0059

# — PubChem BioAssay
